Results on 14 compounds are retold here after PubChem BioAssay.

The source made the active and inactive calls.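 How the source made its calls, unless noted: active means inhibition at or above 50% at 10 µM; inactive means inhibition below 50%.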

Test [1] can be described thus: inhibitors of TNFa-induced NFkB p65 translocation, primary screen, imaging, HUVEC, MLSMR starter and 10KST1 sets (AID 438;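 active means inhibition above 20% together with a positive visual image hit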;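 further: compound added about 3h40 before a 20 min TNFalpha stimulation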;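 on inhibition: signal is the nuclear over cytoplasmic p65 intensity ratio per well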). The settings on record: HUVEC TNFa-induced p65 nuclear translocation; cell count: measured here: nuclei count (cytotoxicity indicator), at 2.08 µM; inhibition: at 2 µM, stronger effect = higher value, 0% TNFa-plus-vehicle, 100% no-TNFa wells.
A short description of test [2]: reduction of polyQ htt aggregates in cells – imaging, exon1htt(103Q)mCFP cells, high-content imaging, primary screen (AID 483;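 active means visual image review flags a hit and inhibition of aggregation exceeds 20%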;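 further: compound exposure lasted 3 days before fixation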;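 on nuclei count: percent of the per-plate median nuclei count of sample wells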). The settings on record: exon1htt(103Q)mCFP cell line, aggregate imaging, at 2 µM; inhibition of aggregation: stronger effect = higher value; nuclei count: measured here: cell count, toxicity.
Test [3] is described as follows: endothelial E-selectin expression blockers – imaging, HUVEC, immunofluorescence, MLSMR starter and 10KST1 sets, primary screen (AID 487;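 active means visually confirmed hit in the image check and inhibition above 20%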;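 on inhibition: signal is fraction of cell area covered by stained E-selectin grains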;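 on nuclei count: 100% = median nuclei count of all wells on the same plate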). The settings on record: HUVEC TNFalpha-induced E-selectin immunofluorescence imaging, at 2 µM; inhibition: stronger effect = higher value; nuclei count: measured here: cell number, toxicity.
For test [4], the target named is Voltage-gated potassium channel subunit beta-2 (Rattus norvegicus) (UniProt P62483). As to the kind of experiment: inhibitors of rat Kvbeta2 reductase activity – biochemical, NADPH fluorescence, primary screen (AID 622;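 active means fluorescence slope higher than the sample average by over 3 SD, cut at about -0.22 in these data, passing the limit was not always enough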;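 further: slope of raw intensity against log time taken from 70 to 1610 s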). To be noted: recombinant KvBeta, 4-cyanobenzaldehyde reduction, at 10 µM, stronger effect = higher value.
Chain of Voltage-gated potassium channel subunit beta-2 (Rattus norvegicus) (P62483 whole entry, looked up): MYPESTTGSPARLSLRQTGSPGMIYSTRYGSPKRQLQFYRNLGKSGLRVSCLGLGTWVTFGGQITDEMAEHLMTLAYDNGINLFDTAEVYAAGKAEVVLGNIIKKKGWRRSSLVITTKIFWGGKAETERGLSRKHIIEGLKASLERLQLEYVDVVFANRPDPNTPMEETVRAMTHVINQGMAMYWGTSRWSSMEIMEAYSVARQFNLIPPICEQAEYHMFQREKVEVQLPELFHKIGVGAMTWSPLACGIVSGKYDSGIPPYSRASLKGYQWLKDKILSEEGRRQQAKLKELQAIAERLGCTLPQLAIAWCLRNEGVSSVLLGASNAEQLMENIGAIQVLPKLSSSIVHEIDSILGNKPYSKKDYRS
Test [5] shares this target. As to the kind of experiment: enhancers of rat Kvbeta2 NADPH turnover – biochemical, NADPH fluorescence, primary screen (AID 623;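 active means NADPH fluorescence slope more negative than the mean of all samples by about 3 SD, 99.7% confidence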;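 further: fluorescence intensity change per second fitted from 20 to 320 s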). To be noted: Recombinant KvBeta, NADPH fluorescence decrease slope, 10 min; at 10 µM; stronger effect = lower value.
The target in test [6] is Alpha-2C adrenergic receptor (Homo sapiens) (UniProt P18825). Kind of test: compounds altering alpha2C-coupled GIRK flux – cell-based, HEK293 alpha2C/GIRK1/2, thallium flux, primary screen (AID 624;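 active means fluorescence slope after compound addition differing from the mean of all screened samples at 99.7% confidence, in either direction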;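 further: slope of fluorescence ratio to pre-addition baseline per second over 15 to 24 s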). The settings on record: thallium flux BTC fluorescence, at 10 µM, actives lie on both sides.
Chain of Alpha-2C adrenergic receptor (Homo sapiens) (P18825 whole entry, looked up): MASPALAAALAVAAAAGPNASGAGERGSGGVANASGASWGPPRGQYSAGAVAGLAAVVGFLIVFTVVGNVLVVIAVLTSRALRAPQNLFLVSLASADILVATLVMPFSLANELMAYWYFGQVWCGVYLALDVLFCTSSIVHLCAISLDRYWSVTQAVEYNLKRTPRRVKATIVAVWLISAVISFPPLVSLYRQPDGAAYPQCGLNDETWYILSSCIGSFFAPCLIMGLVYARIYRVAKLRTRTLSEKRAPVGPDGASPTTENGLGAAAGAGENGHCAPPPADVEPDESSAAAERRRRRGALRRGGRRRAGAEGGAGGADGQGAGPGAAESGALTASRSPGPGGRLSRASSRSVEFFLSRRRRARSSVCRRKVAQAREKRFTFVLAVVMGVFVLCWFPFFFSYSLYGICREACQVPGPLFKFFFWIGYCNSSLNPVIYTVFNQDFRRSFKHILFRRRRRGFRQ
The nature of test [7]: blockers of RIG-like receptor reporter activation – cell-based, Sendai virus stimulus, luciferase, 10K MLSCN set, TLR/RLR signaling modifier project, primary screen (AID 602276).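 Further: firefly luciferase from ISG56 promoter only with Renilla not read in this screen; 0% = Sendai virus plus DMSO and 100% = medium plus DMSO without virus.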 The settings on record: HEK293 RL24 IRF3 luciferase reporter, at 10 µM, stronger effect = higher value.
A short description of test [8]: TLR3 IRF3 reporter activation blockers – cell-based, poly I:C stimulus, luciferase, 10K MLSCN set, primary screen (AID 602277;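 active means inhibition of the reporter signal at or above 50%; inactive means inhibition below 50%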). The settings on record: HEK293-TLR3 RL24 IRF3 luciferase reporter, at 10 µM, stronger effect = higher value.

With `Cc1[nH]nc2c1C(C1CC=CCC1)C(C#N)=C(N)O2` (centres undefined), the cell count in test [1] came to 424. Moreover, the inhibition in test [1] is 6.7% (inactive); in test [3], -127% (inactive); in test [7], -0.754% (inactive); in test [8], 40.2% (inactive). In addition, the inhibition of aggregation in test [2] is -6.7% (inactive). Also, the nuclei count in test [2] stood at 99.5%; in test [3], 117%. Also, the fluorescence slope in test [4] was -0.459 (inactive). In addition, the NADPH fluorescence slope in test [5] was 8.5e-06 (inactive). In test [6], the slope is 0.00356 (inactive).

With `CCC(C)(C)NC(=O)CN(C(=O)c1snc(C(N)=O)c1N)c1ccc2c(c1)OCO2`, in test [1], the cell count amounted to 688. Besides, the inhibition in test [1] is -7.3% (inactive); in test [3], -39.8% (inactive); in test [7], 13.1% (inactive); in test [8], 14.6% (inactive). Further, in test [2], the inhibition of aggregation is 0.7% (inactive). The nuclei count in test [2] came out at 103%; in test [3] it was 120%. Further, the fluorescence slope in test [4] was -0.517 (inactive). Besides, in test [5], the NADPH fluorescence slope was 3.3e-05 (inactive). Also, the slope in test [6] is 0.00589 (inactive).

For the compound `COc1ccc(OC)c(C(=O)c2ccc(C(=O)O)cc2)c1`, the cell count in test [1] was determined as 415. For the same compound, the inhibition in test [1] is 10.6% (inactive); in test [3], -71.4% (inactive); in test [7] it was 16.7% (inactive); in test [8], 18.4% (inactive). For the same compound, the inhibition of aggregation in test [2] was -5.3% (inactive). The nuclei count in test [2] is 100%; in test [3], 110%. Also, in test [4], the fluorescence slope is -0.508 (inactive). Further, the NADPH fluorescence slope in test [5] is -2.9e-05 (inactive). Also, the slope in test [6] was 0.00489 (inactive).

Take `Cc1nnc(N(C)C(=O)c2cccnc2)s1`: the cell count in test [1] was found to be 704. Further, the inhibition in test [1] was -7.5% (inactive); in test [3], -47.1% (inactive); in test [7], -6.83% (inactive); in test [8], -1.4% (inactive). For the same compound, the inhibition of aggregation in test [2] is 8.5% (inactive). Also, the nuclei count in test [2] and in test [3] was 109% throughout. The fluorescence slope in test [4] is -0.547 (inactive). Besides, the NADPH fluorescence slope in test [5] was 3.7e-05 (inactive). In addition, the slope in test [6] was 0.0062 (inactive).

Turning to `O=C(Nc1ccc2c(c1)OCO2)C(c1ccccc1)N1CCC2(CC1)OCCO2` (centres undefined), in test [1], the cell count was 649. The inhibition in test [1] is 2% (inactive); in test [3], 23.5% (inactive); in test [7] it was -14.7% (inactive); in test [8], 1% (inactive). Also, the inhibition of aggregation in test [2] is -13.5% (inactive). The nuclei count in test [2] came out at 107%; in test [3] it was 115%. Moreover, in test [4], the fluorescence slope is -0.51 (inactive). The NADPH fluorescence slope in test [5] is 3.6e-05 (inactive). The slope in test [6] is 0.00477 (inactive).

For the compound `COc1ccc(CCNC(=O)C2CCCN(c3nn4c(=O)cc(C)nc4s3)C2)cc1OC` (centres undefined), in test [1], the cell count amounted to 371. Also, the inhibition in test [1] is -4% (inactive); in test [3] it was -9% (inactive); in test [7], 19.7% (inactive); in test [8], 16.7% (inactive). Moreover, the inhibition of aggregation in test [2] was 10.8% (inactive). For the same compound, the nuclei count in test [2] came out at 94.9%; in test [3], 100%. In addition, in test [4], the fluorescence slope is -0.403 (inactive). Moreover, in test [5], the NADPH fluorescence slope was -5.9e-05 (inactive). For the same compound, the slope in test [6] is 0.0045 (inactive).

In the case of `c1ccc(-c2nc3nonc3c3nc4ccccc4n23)cc1`, the cell count in test [1] stood at 333. Besides, the inhibition in test [1] is -12.4% (inactive); in test [3], -40.9% (inactive); in test [7], 9.01% (inactive); in test [8], -7.48% (inactive). Moreover, the inhibition of aggregation in test [2] was 1.1% (inactive). For the same compound, the nuclei count in test [2] was found to be 95.8%; in test [3], 94.2%. Also, the fluorescence slope in test [4] was -0.244 (inactive). Besides, the NADPH fluorescence slope in test [5] was -2.9e-05 (inactive). Besides, the slope in test [6] was 0.00529 (inactive).

For the compound `COc1cccc(C=Nc2ccc3c(c2)OCCO3)c1O`, the cell count in test [1] was 301. Moreover, the inhibition is 5.1% (inactive) in test [1], 25.8% (inactive) in test [3], 12.6% (inactive) in test [7] and -2.51% (inactive) in test [8]. Further, the inhibition of aggregation in test [2] was 9% (inactive). Also, the nuclei count came out at 97.3% in test [2] and 83.4% in test [3]. Further, in test [4], the fluorescence slope is -0.501 (inactive). For the same compound, in test [5], the NADPH fluorescence slope is -3.1e-05 (inactive). Also, the slope in test [6] was 0.00551 (inactive).

`COc1ccc(C(O)Cn2c(=N)n(CCCN(C)C)c3ccccc32)cc1` (centres undefined): in test [1], the cell count came to 569. The inhibition was -12.9% (inactive) in test [1], -30.3% (inactive) in test [3], -10.7% (inactive) in test [7] and -0.929% (inactive) in test [8]. Besides, the inhibition of aggregation in test [2] is -27.4% (inactive). Also, the nuclei count was 85.7% in test [2] and 112% in test [3]. For the same compound, the fluorescence slope in test [4] is -0.587 (inactive). Besides, the NADPH fluorescence slope in test [5] was 2.2e-05 (inactive). Also, in test [6], the slope is 0.00727 (inactive).

In the case of `Fc1cccc(Nc2ncnc3c2cnn3-c2ccccc2)c1`, the cell count in test [1] came out at 644. Also, the inhibition was -3.3% (inactive) in test [1], -51.7% (inactive) in test [3], -54.2% (inactive) in test [7] and -148% (inactive) in test [8]. In test [2], the inhibition of aggregation was 0.4% (inactive). The nuclei count in test [2] turned out to be 109%; in test [3] it was 127%. The fluorescence slope in test [4] is -0.57 (inactive). Further, the NADPH fluorescence slope in test [5] is 4.4e-06 (inactive). Also, in test [6], the slope is 0.00538 (inactive).

Consider `Cn1cnc2c(N3CCCCC3)nccc21`, for which the cell count in test [1] came to 720. Moreover, the inhibition in test [1] was -31% (inactive); in test [3], -88.5% (inactive); in test [7] it was 7.97% (inactive); in test [8], 22.8% (inactive). The inhibition of aggregation in test [2] was 0.5% (inactive). Moreover, the nuclei count in test [2] was found to be 97.8%; in test [3], 122%. Moreover, in test [4], the fluorescence slope was -0.417 (inactive). Also, in test [5], the NADPH fluorescence slope is -0.000121 (inactive). For the same compound, the slope in test [6] was 0.00681 (inactive).

`CCC12CN3CC(CC)(CN(C1)C3c1ccc(OC(C)C)cc1)C2=O` (centres undefined): in test [1], the cell count stood at 692. In addition, the inhibition in test [1] was 12.1% (inactive); in test [3] it was -15.2% (inactive); in test [7], 8.78% (inactive); in test [8], 15.9% (inactive). In addition, the inhibition of aggregation in test [2] was 10.5% (inactive). For the same compound, the values for the nuclei count in test [2] and in test [3] were 93.2% and 94.3%, respectively. The fluorescence slope in test [4] is -0.528 (inactive). Moreover, the NADPH fluorescence slope in test [5] is -0.000143 (inactive). The slope in test [6] is 0.0058 (inactive).

As to `Cc1ccc(C)c2[nH]c(=O)c(CCNC(=O)c3ccc(S(=O)(=O)N(C)C)cc3)cc12`, in test [1], the cell count turned out to be 596. The inhibition in test [1] is 4.3% (inactive); in test [3] it was -14% (inactive); in test [7] it was 3.79% (inactive); in test [8], 22.8% (inactive). The inhibition of aggregation in test [2] is 15% (inactive). The nuclei count in test [2] amounted to 125%; in test [3], 116%. Besides, the fluorescence slope in test [4] is -0.557 (inactive). Besides, the NADPH fluorescence slope in test [5] was -4e-05 (inactive). In test [6], the slope was 0.00528 (inactive).

Regarding `Cc1cc(C)cc(NS(=O)(=O)c2ccc3[nH]c(=O)[nH]c3c2)c1`, in test [1], the cell count was 378. Moreover, the inhibition is -5.5% (inactive) in test [1], -23.4% (inactive) in test [3], 16.1% (inactive) in test [7] and 36.9% (inactive) in test [8]. For the same compound, the inhibition of aggregation in test [2] was 2.4% (inactive). The nuclei count amounted to 112% in test [2] and 115% in test [3]. Moreover, in test [4], the fluorescence slope is -0.392 (inactive). The NADPH fluorescence slope in test [5] is 4.9e-07 (inactive). For the same compound, the slope in test [6] is 0.00328 (inactive).
